# Key:
# Assay in all cases: DAPPL (digital affinity profiling via proximity ligation, sequencing); 10 mM Tris-HCl pH 7.5, 50 mM NaCl, 1 mM DTT, 4% glycerol, room temperature, 30 min; GST-TFs on glutathione beads, 16-mer random dsDNA library, 0.1% formaldehyde crosslink after washing; high values mean tight binding
# Details in all cases: protein: recombinant; tags: N-terminal GST; dsDNA, one strand shown
# [1] = target: T1, FLI1 (Homo sapiens, UniProt Q01543 1-452)
# T1 sequence: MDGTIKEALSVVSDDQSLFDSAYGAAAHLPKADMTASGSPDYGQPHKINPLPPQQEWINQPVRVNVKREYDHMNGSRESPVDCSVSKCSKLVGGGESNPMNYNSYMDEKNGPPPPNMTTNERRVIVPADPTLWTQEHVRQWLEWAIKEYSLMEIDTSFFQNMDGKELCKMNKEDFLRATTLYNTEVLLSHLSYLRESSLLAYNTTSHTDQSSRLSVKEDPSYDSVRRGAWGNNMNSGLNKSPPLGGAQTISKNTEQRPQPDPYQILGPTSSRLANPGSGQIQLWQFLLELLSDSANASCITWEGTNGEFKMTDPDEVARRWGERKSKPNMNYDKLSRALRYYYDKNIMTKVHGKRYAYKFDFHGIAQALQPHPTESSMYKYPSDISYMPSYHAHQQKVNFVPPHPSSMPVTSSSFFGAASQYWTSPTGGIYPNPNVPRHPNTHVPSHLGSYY
# Procedure, shortened: (§1)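 Human transcription factors carrying a GST fusion were produced in yeast, bound to glutathione beads, tagged with DNA barcodes and pooled together with a tag-only sample. Each pool was held with 200 nmole of a random double-stranded 16-mer DNA library in Tris/NaCl/DTT/glycerol buffer for 30 min at room temperature, then washed, crosslinked in 0.1% formaldehyde, proximity-ligated with BsaI/T4 ligase (1 h, 37 °C), PCR-amplified and sequenced on an Illumina NextSeq500. Binding signal is the read frequency of each hexamer for a given factor divided by its frequency in the tag-only sample.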
# [2] = target: T2, ELK1 (Homo sapiens, UniProt P19419 1-428)
# T2 sequence: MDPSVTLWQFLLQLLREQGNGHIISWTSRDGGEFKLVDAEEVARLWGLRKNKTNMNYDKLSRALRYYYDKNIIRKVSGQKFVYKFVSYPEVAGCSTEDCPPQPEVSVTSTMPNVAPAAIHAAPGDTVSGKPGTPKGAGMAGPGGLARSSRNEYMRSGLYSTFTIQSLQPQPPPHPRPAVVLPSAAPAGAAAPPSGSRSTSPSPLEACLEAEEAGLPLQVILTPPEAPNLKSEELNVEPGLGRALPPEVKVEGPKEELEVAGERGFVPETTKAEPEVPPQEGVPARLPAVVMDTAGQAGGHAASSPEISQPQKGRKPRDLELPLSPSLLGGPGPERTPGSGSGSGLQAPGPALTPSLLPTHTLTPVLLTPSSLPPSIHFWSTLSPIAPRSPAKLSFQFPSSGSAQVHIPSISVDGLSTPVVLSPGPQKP
# Procedure, shortened: as §1
# [3] = target: T3, GABPA (Homo sapiens, UniProt Q06546 1-454)
# T3 sequence: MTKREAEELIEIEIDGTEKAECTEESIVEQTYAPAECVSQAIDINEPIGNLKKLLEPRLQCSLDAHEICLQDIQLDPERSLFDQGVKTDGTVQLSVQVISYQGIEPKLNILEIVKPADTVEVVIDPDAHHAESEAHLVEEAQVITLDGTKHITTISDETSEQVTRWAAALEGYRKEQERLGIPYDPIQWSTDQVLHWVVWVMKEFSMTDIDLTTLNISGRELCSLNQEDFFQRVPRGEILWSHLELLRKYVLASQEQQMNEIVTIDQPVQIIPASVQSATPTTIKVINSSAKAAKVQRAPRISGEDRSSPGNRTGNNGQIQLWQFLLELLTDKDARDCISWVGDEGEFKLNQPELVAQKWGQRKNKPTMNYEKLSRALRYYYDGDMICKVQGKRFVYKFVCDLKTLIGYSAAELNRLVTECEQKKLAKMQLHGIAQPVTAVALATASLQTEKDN
# Procedure, shortened: as §1
# [4] = target: T4, ERG (Homo sapiens, UniProt P11308 1-479)
# T4 sequence: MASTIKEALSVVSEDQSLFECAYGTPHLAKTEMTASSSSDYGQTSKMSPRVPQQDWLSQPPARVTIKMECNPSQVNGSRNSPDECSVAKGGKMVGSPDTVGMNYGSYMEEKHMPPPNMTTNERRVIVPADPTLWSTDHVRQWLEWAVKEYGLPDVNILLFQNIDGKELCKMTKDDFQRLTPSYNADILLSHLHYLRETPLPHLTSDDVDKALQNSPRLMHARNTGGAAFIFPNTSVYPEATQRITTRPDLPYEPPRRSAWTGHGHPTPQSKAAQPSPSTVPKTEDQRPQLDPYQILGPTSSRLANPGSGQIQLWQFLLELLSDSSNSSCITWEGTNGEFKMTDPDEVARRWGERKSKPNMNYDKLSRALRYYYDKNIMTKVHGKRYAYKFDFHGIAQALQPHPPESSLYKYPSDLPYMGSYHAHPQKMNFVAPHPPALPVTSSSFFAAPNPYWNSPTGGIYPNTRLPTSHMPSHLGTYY
# Procedure, shortened: as §1
# [5] = target: ELF1 (Homo sapiens, UniProt P32519 1-619)
# Procedure, shortened: as §1
# [6] = target: T5, EHF (Homo sapiens, UniProt Q9NZC4 1-300)
# T5 sequence: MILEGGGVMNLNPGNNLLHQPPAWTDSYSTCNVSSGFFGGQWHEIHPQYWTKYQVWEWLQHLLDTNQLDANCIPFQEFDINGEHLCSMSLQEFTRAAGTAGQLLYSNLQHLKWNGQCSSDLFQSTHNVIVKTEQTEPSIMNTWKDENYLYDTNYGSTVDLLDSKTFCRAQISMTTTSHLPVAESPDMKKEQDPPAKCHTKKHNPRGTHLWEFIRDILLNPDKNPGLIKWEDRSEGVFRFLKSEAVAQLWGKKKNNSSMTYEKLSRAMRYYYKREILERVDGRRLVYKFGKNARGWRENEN
# Procedure, shortened: as §1
# [7] = target: SPI1 (Homo sapiens, UniProt P17947 1-270)
# Procedure, shortened: as §1
# [8] = target: SPIB (Homo sapiens, UniProt Q01892 1-262)
# Procedure, shortened: as §1
# [9] = target: T6, ELK3 (Homo sapiens, UniProt P41970 1-407)
# T6 sequence: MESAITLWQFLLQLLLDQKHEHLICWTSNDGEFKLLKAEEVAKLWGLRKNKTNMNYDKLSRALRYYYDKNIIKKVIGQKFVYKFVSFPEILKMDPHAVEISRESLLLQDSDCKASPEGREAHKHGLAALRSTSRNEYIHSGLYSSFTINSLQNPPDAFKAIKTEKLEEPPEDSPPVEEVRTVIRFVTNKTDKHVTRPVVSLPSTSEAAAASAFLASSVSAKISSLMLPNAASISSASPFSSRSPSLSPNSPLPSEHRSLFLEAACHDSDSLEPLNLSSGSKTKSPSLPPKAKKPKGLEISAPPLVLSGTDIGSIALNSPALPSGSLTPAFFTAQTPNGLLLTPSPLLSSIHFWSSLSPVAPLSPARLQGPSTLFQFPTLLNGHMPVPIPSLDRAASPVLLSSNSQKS
# Procedure, shortened: as §1
# SPIB, sequence (Q01892 whole entry): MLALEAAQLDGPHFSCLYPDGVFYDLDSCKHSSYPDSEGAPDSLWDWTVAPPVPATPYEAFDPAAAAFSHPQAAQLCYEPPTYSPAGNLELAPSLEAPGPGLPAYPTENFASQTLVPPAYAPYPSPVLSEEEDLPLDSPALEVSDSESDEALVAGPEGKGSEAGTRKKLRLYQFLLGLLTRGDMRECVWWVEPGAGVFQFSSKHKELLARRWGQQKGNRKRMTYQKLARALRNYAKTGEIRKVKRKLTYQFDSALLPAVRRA
# ELF1, sequence (P32519 whole entry): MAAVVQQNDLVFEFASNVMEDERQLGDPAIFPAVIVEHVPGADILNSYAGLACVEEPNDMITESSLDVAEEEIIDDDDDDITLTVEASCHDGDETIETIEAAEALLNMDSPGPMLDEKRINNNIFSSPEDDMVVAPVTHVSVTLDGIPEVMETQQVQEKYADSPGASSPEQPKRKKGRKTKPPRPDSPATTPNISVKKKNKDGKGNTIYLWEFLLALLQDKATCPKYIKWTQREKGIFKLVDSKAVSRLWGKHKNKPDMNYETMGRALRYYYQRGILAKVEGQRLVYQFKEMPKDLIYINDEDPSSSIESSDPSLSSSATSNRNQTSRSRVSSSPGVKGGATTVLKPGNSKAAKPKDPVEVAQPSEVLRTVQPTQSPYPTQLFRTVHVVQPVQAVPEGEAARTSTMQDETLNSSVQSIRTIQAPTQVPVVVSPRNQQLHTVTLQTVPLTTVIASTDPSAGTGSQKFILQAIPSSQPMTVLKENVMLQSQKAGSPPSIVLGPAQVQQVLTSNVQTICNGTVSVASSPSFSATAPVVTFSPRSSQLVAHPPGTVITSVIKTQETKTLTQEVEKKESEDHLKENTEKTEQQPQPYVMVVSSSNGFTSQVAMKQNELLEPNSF
sequence,measurement,setting,value
TCCTCC,binding signal,[1],"1.47 fold enrichment (6-mer frequency, TF over GST control)"
same,binding signal,[2],"1.61 fold enrichment (6-mer frequency, TF over GST control)"
same,binding signal,[3],"1.49 fold enrichment (6-mer frequency, TF over GST control)"
same,binding signal,[4],"1.58 fold enrichment (6-mer frequency, TF over GST control)"
same,binding signal,[5],"1.52 fold enrichment (6-mer frequency, TF over GST control)"
same,binding signal,[6],"1.61 fold enrichment (6-mer frequency, TF over GST control)"
same,binding signal,[7],"1.68 fold enrichment (6-mer frequency, TF over GST control)"
same,binding signal,[8],"1.6 fold enrichment (6-mer frequency, TF over GST control)"
same,binding signal,[9],"1.55 fold enrichment (6-mer frequency, TF over GST control)"
